Consider 40 sequences from the supplement of paper PMC10681739.

In the first assay the target is T1, ETS1 (UniProt P14921).
T1 sequence: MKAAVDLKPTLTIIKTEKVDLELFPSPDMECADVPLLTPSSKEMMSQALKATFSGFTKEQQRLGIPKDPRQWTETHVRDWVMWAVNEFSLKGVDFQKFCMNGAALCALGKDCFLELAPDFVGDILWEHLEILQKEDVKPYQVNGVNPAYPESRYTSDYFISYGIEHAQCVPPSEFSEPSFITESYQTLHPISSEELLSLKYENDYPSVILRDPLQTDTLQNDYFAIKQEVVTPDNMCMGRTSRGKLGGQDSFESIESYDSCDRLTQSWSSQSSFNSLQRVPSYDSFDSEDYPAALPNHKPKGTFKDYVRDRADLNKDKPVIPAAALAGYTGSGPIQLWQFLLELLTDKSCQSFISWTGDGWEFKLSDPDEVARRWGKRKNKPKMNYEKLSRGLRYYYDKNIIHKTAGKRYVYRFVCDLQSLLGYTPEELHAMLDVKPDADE
The assay is described as follows: ETS1 binding intensity (PBM fluorescence), ETS1 alone (arbitrary fluorescence units); higher = stronger binding. The note with it: ETS1 concentration 1 nM; RUNX1 concentration 0 nM.
As to TGGCCAGGAAGCCACTCGATTGCCGGCGCCCGCAGC, the ETS1 binding intensity came to 415.

For CTGCACAGGGAAGTGAGTGTCGAGCTCACCGCACCG, the ETS1 binding intensity was found to be 383.

With GGGAGGGCGGAAGGCGGCTCTGCGGCAGCAAGCCCC, the ETS1 binding intensity amounted to 476.

Consider CTTCCATCCAGGAAGCTTGTGGTGCAACAGCAGTGT, for which the ETS1 binding intensity amounted to 840.

TGCTTAGAACACGGAAACACTGAGGTTTTACTTTGA: the ETS1 binding intensity is 482.

As for TGCGCCAGCCTTCCTGTCGTGGTCACCGGTGGCAGC, the ETS1 binding intensity is 446.

TGCAGCCGCCGCGTCCGGTCCAGCCGCAGGGCCATG came in with an ETS1 binding intensity of 536.

CAGCCAGCCAGGAAGCAGGGGCTGCGGGGCTGACAG showed an ETS1 binding intensity of 691.

For the sequence GGCAGGCAGCAGAGGAAACCACCCCCACCCACTCCC, the ETS1 binding intensity came out at 1420.

In turn, GCAGTCGCTAAGGGCGGAAACCACTGTTTGGGAGCT displayed an ETS1 binding intensity of 2110.

Sequence CAGTGGCTTCCTCCCCACCTCCTACCACATTCAATG displayed an ETS1 binding intensity of 517.

Consider CTCCTGAGGAAGTAGTTACAGACACCACAGCGGAGG, for which the ETS1 binding intensity stood at 511.

For TTACACCCAAGGGATGTTGTTTGTGGGGGGCGGGGT, the ETS1 binding intensity was 445.

For GCCACCGTATTTCCGCGTTTTTCGCGGTAGGCGGGA, the ETS1 binding intensity turned out to be 465.

The sequence AGCGCTTCCCCTTCCGCTGCCGCAGCCGCCGCCTCC had an ETS1 binding intensity of 498.

CCAGGGGCACACCGGAACCCACACCTGAAATCACAG: the ETS1 binding intensity was found to be 647.

On to TGAGGGCATAGGAAGTGATGGCCGCAAGGGGATGCC, for which the ETS1 binding intensity worked out at 1860.

ACAGGTTCAGGAAGCGGCCGTGGTTGTTAGTGGTGT gave an ETS1 binding intensity of 718.

GGTGTTAGTAGTCAAGGAAGTGGTCACCCTTGACAG came in with an ETS1 binding intensity of 1010.

Turning to CCGGGCCTCCAGACGGAACTGTGGGCGAGGGGAGGG, the ETS1 binding intensity was found to be 470.

GGAGCAACCGGCCGGATACCGCCACAGCCCTGGCAG returned an ETS1 binding intensity of 1720.

Turning to TTTCTTCCTGTTTGCATCACCCCAAACCCACTATCA, the ETS1 binding intensity was determined as 514.

As for GGAGGGCTTCCTGCCCACCACCACCCACAGCAGCTG, the ETS1 binding intensity turned out to be 730.

GTGCGGAAGCGCGCCAAGGCACGTGACCGCTTCTGT yielded an ETS1 binding intensity of 381.

In turn, TGCATGTGCAGCAGAGGAAACCACAAGTTATTCCCT gave an ETS1 binding intensity of 557.

GCACGCGCCGGGCGGAACCCACAGGCCTGGAAGCGA: the ETS1 binding intensity stood at 537.

TAGCCATCGTGCAAAGGATGTGGTGAAGTCAGTCAG came in with an ETS1 binding intensity of 942.

On to ATACATACAGGATGACATTTGTCCTGTGGGCACCAG, for which the ETS1 binding intensity was found to be 495.

As for GGCGGCCTCAACTTCCGCGGTGGGACTCCGGAGCAG, the ETS1 binding intensity turned out to be 503.

As to CTGAAGGCTGGGGAGGAAGTGACCGCCCTCATATGC, the ETS1 binding intensity is 2120.

The sequence CGACGTCACTTCCGCTGGTTCAAGCACCGCGAGACT returned an ETS1 binding intensity of 1900.

GGGCAGGTGCGGATGCCGAGGAGAGTGGTCACCTCG yielded an ETS1 binding intensity of 449.

Sequence CAGGCCTGTGATTTCCTCTGAGTGGTTTTCTTGGCC displayed an ETS1 binding intensity of 465.

Sequence GCGCGGCTCAGGAAGCGACGCGGTTCAGGGAGCGAA returned an ETS1 binding intensity of 707.

Turning to TAACTTGAACTTCCTTTTGACCACCTGTACGGTATA, the ETS1 binding intensity worked out at 497.

As for CCTCTCAACAGCATTTCCTGGTGGTCAGATATCTGA, the ETS1 binding intensity stood at 580.

In turn, CCATTTCCTGATTCTAATGTTCATCAACCACTTTTG returned an ETS1 binding intensity of 504.

In the case of TGGCAGGATGCCGTTAAATATGTAACCACATGTCTC, the ETS1 binding intensity amounted to 500.

For CTGCTGGGCCCCTTCCTGTCAGCGGTTGCTCTTTAC, the ETS1 binding intensity turned out to be 673.

In the case of TGAGGCTCAGAGGAAGTGACTGGCCCGCAGGGTCAC, the ETS1 binding intensity is 1050.

The target of a further assay is T1, ETS1. The assay is described as follows: ETS1 binding intensity (PBM fluorescence) in presence of RUNX1, normalised to ETS1-only experiment (arbitrary fluorescence units); higher = stronger binding. The note with it: ETS1 concentration 1 nM; RUNX1 concentration 25 nM.
As to TGGCCAGGAAGCCACTCGATTGCCGGCGCCCGCAGC, the ETS1 binding intensity worked out at 458.

In the case of CTGCACAGGGAAGTGAGTGTCGAGCTCACCGCACCG, the ETS1 binding intensity was found to be 690.

GGGAGGGCGGAAGGCGGCTCTGCGGCAGCAAGCCCC: the ETS1 binding intensity turned out to be 341.

In the case of CTTCCATCCAGGAAGCTTGTGGTGCAACAGCAGTGT, the ETS1 binding intensity is 1100.

As to TGCTTAGAACACGGAAACACTGAGGTTTTACTTTGA, the ETS1 binding intensity came to 560.

For the sequence TGCGCCAGCCTTCCTGTCGTGGTCACCGGTGGCAGC, the ETS1 binding intensity amounted to 400.

Regarding TGCAGCCGCCGCGTCCGGTCCAGCCGCAGGGCCATG, the ETS1 binding intensity is 543.

For the sequence CAGCCAGCCAGGAAGCAGGGGCTGCGGGGCTGACAG, the ETS1 binding intensity is 524.

GGCAGGCAGCAGAGGAAACCACCCCCACCCACTCCC: the ETS1 binding intensity amounted to 1640.

Consider GCAGTCGCTAAGGGCGGAAACCACTGTTTGGGAGCT, for which the ETS1 binding intensity was 3180.

Take CAGTGGCTTCCTCCCCACCTCCTACCACATTCAATG: the ETS1 binding intensity was determined as 467.

For CTCCTGAGGAAGTAGTTACAGACACCACAGCGGAGG, the ETS1 binding intensity worked out at 491.

Turning to TTACACCCAAGGGATGTTGTTTGTGGGGGGCGGGGT, the ETS1 binding intensity was found to be 490.

In the case of GCCACCGTATTTCCGCGTTTTTCGCGGTAGGCGGGA, the ETS1 binding intensity was determined as 576.

Regarding AGCGCTTCCCCTTCCGCTGCCGCAGCCGCCGCCTCC, the ETS1 binding intensity was found to be 466.

Regarding CCAGGGGCACACCGGAACCCACACCTGAAATCACAG, the ETS1 binding intensity is 739.

On to TGAGGGCATAGGAAGTGATGGCCGCAAGGGGATGCC, for which the ETS1 binding intensity stood at 2390.

Regarding ACAGGTTCAGGAAGCGGCCGTGGTTGTTAGTGGTGT, the ETS1 binding intensity was 639.

Consider GGTGTTAGTAGTCAAGGAAGTGGTCACCCTTGACAG, for which the ETS1 binding intensity amounted to 2150.

As for CCGGGCCTCCAGACGGAACTGTGGGCGAGGGGAGGG, the ETS1 binding intensity was 404.

GGAGCAACCGGCCGGATACCGCCACAGCCCTGGCAG: the ETS1 binding intensity turned out to be 1400.

Turning to TTTCTTCCTGTTTGCATCACCCCAAACCCACTATCA, the ETS1 binding intensity was found to be 469.

For the sequence GGAGGGCTTCCTGCCCACCACCACCCACAGCAGCTG, the ETS1 binding intensity was 676.

In the case of GTGCGGAAGCGCGCCAAGGCACGTGACCGCTTCTGT, the ETS1 binding intensity turned out to be 475.

For TGCATGTGCAGCAGAGGAAACCACAAGTTATTCCCT, the ETS1 binding intensity is 1560.

Turning to GCACGCGCCGGGCGGAACCCACAGGCCTGGAAGCGA, the ETS1 binding intensity is 803.

On to TAGCCATCGTGCAAAGGATGTGGTGAAGTCAGTCAG, for which the ETS1 binding intensity was 2620.

On to ATACATACAGGATGACATTTGTCCTGTGGGCACCAG, for which the ETS1 binding intensity was 515.

In the case of GGCGGCCTCAACTTCCGCGGTGGGACTCCGGAGCAG, the ETS1 binding intensity turned out to be 445.

Turning to CTGAAGGCTGGGGAGGAAGTGACCGCCCTCATATGC, the ETS1 binding intensity came out at 2330.

As to CGACGTCACTTCCGCTGGTTCAAGCACCGCGAGACT, the ETS1 binding intensity is 1500.

As to GGGCAGGTGCGGATGCCGAGGAGAGTGGTCACCTCG, the ETS1 binding intensity was determined as 435.

As to CAGGCCTGTGATTTCCTCTGAGTGGTTTTCTTGGCC, the ETS1 binding intensity is 401.

In the case of GCGCGGCTCAGGAAGCGACGCGGTTCAGGGAGCGAA, the ETS1 binding intensity is 577.

Consider TAACTTGAACTTCCTTTTGACCACCTGTACGGTATA, for which the ETS1 binding intensity came out at 462.

With CCTCTCAACAGCATTTCCTGGTGGTCAGATATCTGA, the ETS1 binding intensity was 587.

For CCATTTCCTGATTCTAATGTTCATCAACCACTTTTG, the ETS1 binding intensity is 397.

TGGCAGGATGCCGTTAAATATGTAACCACATGTCTC: the ETS1 binding intensity turned out to be 1250.

As to CTGCTGGGCCCCTTCCTGTCAGCGGTTGCTCTTTAC, the ETS1 binding intensity is 716.

TGAGGCTCAGAGGAAGTGACTGGCCCGCAGGGTCAC: the ETS1 binding intensity came to 1550.
